Reference: PubChem BioAssay (Tox21)
Records with an inconclusive call do not appear. Where a call stands in place of a potency, no number is given. Values without a mark were called inactive. Active and inactive are the calls of the source. The call rests on the fitted dose curve.

assay: p53 small molecule agonists, cell-based qHTS assay with human liver microsomes (AID 1963577); conditions: HCT-116 p53RE-bla with human liver microsomes, ratio, 16 h; series mostly up to 66 µM;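 further: p53 response element beta-lactamase reporter cells with liver microsomes plus NADPH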
Text: National Center for Advancing Translational Sciences [NCATS]
Division of Preclinical Innovation [DPI]
U.S. Environmental Protection Agency [EPA]
National Institutes of Environmental Health Sciences [NIEHS]
National Toxicology Program [NTP]
U.S. Food and Drug Administration [FDA]
p53, a tumor suppressor protein, is activated following cellular insult, including DNA damage and other cellular stresses. The activation of p53 regulates cell fate by inducing DNA repair, cell cycle arrest, apoptosis, or cellular senescence. The activation of p53, therefore, is a good indicator of DNA damage and other cellular stresses. […] The activation of the reporter gene under culture conditions can be detected by fluorescence intensity.
Tox21 Assay Protocol Summary:
The p53RE-bla cells were dispensed at 4,000cells/3ul/well in 1536-well black-clear bottom plates. After the assay plates were incubated at 37 C, 5% CO2 incubator for 5 hours, 23 nL of compounds dissolved in DMSO, positive controls or DMSO only was transferred to the assay plate. Following compound addition, 3 uL of human liver microsomes (XenoTech, Kansas City, KS) at final concentration of 0.5 mg/mL and 1uL of Beta-Nicotinamide adenine dinucleotide 2-phosphate (NADPH) at final concentration of 0.5 mg/mL were transferred to the assay plate. The plates were incubated at 37 C for 16 hours. 1 uL of LiveBLAzer detection mixture was added to each well and the plates were incubated at room temperature in the dark for 2 h.

SMILES	Potency	activation
O=C(O)CC(C(=O)O)S(=O)(=O)O (stereo not given)	inactive	
Cc1cc(=O)oc2cc(O[C@@H]3SC[C@@H](O)[C@H](O)[C@H]3O)ccc12	inactive	
C(=C/c1ccccc1)/c1ccccc1	inactive	
CCC(C)c1nccnc1OC (stereo not given)	inactive	
CC(C)(O)C(=O)c1ccccc1	inactive	
C1=CCCC1	inactive	
CCOC(=O)OCC/C(SC(=O)OCC)=C(\C)N(C=O)Cc1cnc(C)nc1N	inactive	
C=CCCCC	inactive	
C[C@]12CCC(=O)C=C1CC[C@@H]1[C@@H]2CC[C@@]2(C)[C@H]1CC[C@]2(O)C(=O)CO	inactive	
COC(=O)c1c(C)cc(O)c(C)c1O	inactive	
COC(=O)CC#N	inactive	
Cc1c(C(=O)NCCO)[n+](=O)c2ccccc2n1[O-]	inactive	
O=C(CO)[C@@H](O)[C@H](O)[C@@H](O)CO	inactive	
CN(C)CC/C=C1/c2ccccc2COc2ccc(CC(=O)O)cc21	inactive	
CCCC(C)C=O (stereo not given)	inactive	
CC(C)=CCC1=C(O)c2ccccc2C(=O)C1=O	inactive	
c1ccc(COCc2ccccc2)cc1	inactive	
CC(C)(C)NSc1nc2ccccc2s1	inactive	
O=C(CCN1CCN2CCCC2C1)N1c2ccccc2Sc2ccc(Cl)cc21 (stereo not given)		-1.04% [at 13.5 µM]
OCCN(CCO)c1ccccc1	inactive	

SMILES	Potency	activation
CC(c1cc(C(C)(C)C)cc(C(C)(C)C)c1O)c1cc(C(C)(C)C)cc(C(C)(C)C)c1O	inactive	
CC(C)(C)C(=O)CC(=O)C(C)(C)C	inactive	
CC(=O)[C@H]1CC[C@H]2[C@@H]3C=CC4=CC(=O)CC[C@@]4(C)[C@@H]3CC[C@]12C	inactive	
C/C=C/C=C/CCCCCCCO	inactive	
NCCS	inactive	
CC(=O)CC(c1ccc([N+](=O)[O-])cc1)c1c(O)c2ccccc2oc1=O (stereo not given)	inactive	
CCC(=O)Oc1ccc2c(c1)CC[C@@H]1[C@@H]2CC[C@@]2(C)[C@H]1C[C@@H](OC(=O)CC)[C@@H]2OC(=O)CC	inactive	
COC(C)(C)CCCC(C)CC=O (stereo not given)	inactive	
c1ccc(CN(CC2=NCCN2)c2ccccc2)cc1	inactive	
COc1ccc(-n2nc(CCC(=O)N(C)O)cc2-c2ccc(Cl)cc2)cc1	inactive	
CN(C)C/C=C(/c1ccc(Br)cc1)c1cccnc1	inactive	
CC(C)C[C@H](NC(=O)[C@H](CCc1ccccc1)NC(=O)CN1CCOCC1)C(=O)N[C@@H](Cc1ccccc1)C(=O)N[C@@H](CC(C)C)C(=O)[C@@]1(C)CO1	inactive	
c1cc[nH]c1	inactive	
CCCCCN=C(N)N/N=C/c1c[nH]c2ccc(OC)cc12	inactive	
O=P(O)(O)OCC(O)CO (stereo not given)	inactive	
CO[Si](OC)(OC)OC	inactive	
CCCOC(=O)c1ccc(C(=O)OCCC)nc1	inactive	
CC(C)=CCC/C(C)=C/CC/C(C)=C/CO	inactive	
CCN(CC)CCOc1ccc(Cc2ccccc2)cc1	inactive	
Cc1ccccc1N1CCN(CCc2nnc3n2CCCC3)CC1	inactive	
